Test results as given in the supplement of paper PMC7380943.

Experiments:
[1] = test system: CLZ3 (HCA2 human fibroblast dual HR-NHEJ reporter); assay: NHEJ repair efficiency (GFP+ cells) relative to control (log10 fold); higher = more non-homologous end joining; conditions: 5 µM; doxycycline 0.5 ug/mL
[2] = test system: CLZ3 (HCA2 human fibroblast dual HR-NHEJ reporter); assay: HR repair efficiency (tdTomato+ cells) relative to control (log10 fold); higher = more homologous recombination; conditions: 5 µM; doxycycline 0.5 ug/mL
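For HR repair efficiency (tdTomato+ cells) relative to control in this document: compound given one day before doxycycline, which switches on I-SceI endonuclease expression to create double-strand breaks within the integrated reporter.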
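For NHEJ repair efficiency (GFP+ cells) relative to control in this document: compound given one day ahead of doxycycline, which switches on I-SceI endonuclease to cut the chromosomally integrated reporter and create DSBs.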

C[C@@H]1CC[C@@]2(OC1)O[C@H]1C[C@H]3[C@@H]4CC=C5C[C@@H](O[C@@H]6O[C@H](CO)[C@@H](O)[C@H](O)[C@H]6O)CC[C@]5(C)[C@H]4CC[C@]3(C)[C@H]1[C@@H]2C [Diosgenin glucoside]
NHEJ repair efficiency (log10) [1]: -0.0975
HR repair efficiency (log10) [2]: 0.0102

C[C@H](CCC(=O)O)[C@H]1CC[C@H]2[C@@H]3C[C@H](O)[C@@H]4C[C@H](O)CC[C@]4(C)[C@H]3CC[C@]12C [Hyodesoxycholic acid]
NHEJ repair efficiency (log10) [1]: -0.299
HR repair efficiency (log10) [2]: -0.322

CCOC(=O)c1cc(O)c(O)c(O)c1 [Gallic Acid Ethyl Ester]
NHEJ repair efficiency (log10) [1]: 0.018
HR repair efficiency (log10) [2]: 0.00694

Cc1c(S(=O)(=O)O)oc2c1C(=O)C(=O)c1c-2ccc2c1CCCC2(C)C [Tanshinone Iia Sodium Sulfonate]
NHEJ repair efficiency (log10) [1]: 0.0248
HR repair efficiency (log10) [2]: 0.126

O=c1c(O)c(-c2ccc(O)cc2O)oc2cc(O)cc(O)c12 [Morin]
NHEJ repair efficiency (log10) [1]: 0.0612
HR repair efficiency (log10) [2]: 0.0351

C=C(C)[C@@H]1CC[C@]2(C)[C@H](CC=C3[C@@H]4[C@@H](C)[C@H](C)CC[C@]4(C)CC[C@]32C)[C@@]1(C)CCC(=O)O [Roburic acid]
NHEJ repair efficiency (log10) [1]: 0.15
HR repair efficiency (log10) [2]: 0.128

Cc1cc(O)c2c(c1)C(=O)c1cccc(O)c1C2=O [Chrysophanol]
NHEJ repair efficiency (log10) [1]: 0.0473
HR repair efficiency (log10) [2]: 0.134

CC1(C)[C@@H](O)CC[C@]2(C)[C@H]3CC=C4[C@@H]5C[C@@]6(C)C[C@H](OC6=O)[C@]5(C)CC[C@@]4(C)[C@]3(C)CC[C@@H]12 [Wilforlide A]
NHEJ repair efficiency (log10) [1]: -0.137
HR repair efficiency (log10) [2]: 0.00171

O=C(O)Cc1c(C=CC(=O)OC(Cc2ccc(O)c(O)c2)C(=O)O)ccc(O)c1O (centres undefined) [Salvianolic Acid D]
NHEJ repair efficiency (log10) [1]: -0.0658
HR repair efficiency (log10) [2]: 0.105

CO[C@]1(CC[C@H](C)CO[C@@H]2O[C@H](CO)[C@@H](O)[C@H](O)[C@H]2O)O[C@H]2C[C@H]3[C@@H]4CC[C@@H]5C[C@@H](O[C@@H]6O[C@H](CO)[C@H](O)[C@H](O)[C@H]6O[C@@H]6O[C@H](CO)[C@@H](O)[C@H](O)[C@H]6O)CC[C@]5(C)[C@H]4CC[C@]3(C)[C@H]2[C@@H]1C [Anemarsaponin E]
NHEJ repair efficiency (log10) [1]: 0.0103
HR repair efficiency (log10) [2]: -0.0664

C/C=C(/C)C(=O)O[C@@H]1[C@H](OC(C)=O)c2c(ccc3ccc(=O)oc23)OC1(C)C [Praeruptorin A]
NHEJ repair efficiency (log10) [1]: -0.00436
HR repair efficiency (log10) [2]: -0.0186

C[C@H]1O[C@@H](O[C@H]2CC[C@@]3(C)[C@@H](CC[C@]4(C)[C@@H]3C=C[C@]35OC[C@@]6(CCC(C)(C)C[C@H]63)[C@@H](O)C[C@]54C)[C@]2(C)CO)[C@H](O)[C@@H](O[C@@H]2O[C@H](CO)[C@@H](O)[C@H](O)[C@H]2O)[C@H]1O [Saikosaponin a]
NHEJ repair efficiency (log10) [1]: -0.305
HR repair efficiency (log10) [2]: -0.315

CC(C)C(C)C(O)C(O)C(C)C1CCC2C3COC(=O)C4CC(O)C(O)CC4(C)C3CCC12C (centres undefined) [Brassinolide]
NHEJ repair efficiency (log10) [1]: -0.122
HR repair efficiency (log10) [2]: -0.073

COc1ccc(-c2oc3cc(OC)c(OC)c(O)c3c(=O)c2OC)cc1O [Vitexicarpin]
NHEJ repair efficiency (log10) [1]: -0.0426
HR repair efficiency (log10) [2]: -0.203

CC(C)=CCC/C(C)=C/C=C/C(C)=C/C=C/C(C)=C/C=C/C=C(C)/C=C/C=C(C)/C=C/C=C(\C)CCC=C(C)C [Lycopene]
NHEJ repair efficiency (log10) [1]: -0.109
HR repair efficiency (log10) [2]: 0.0372

COc1ccc([C@@H]2CC(=O)c3c(O)cc(O[C@@H]4O[C@H](CO)[C@@H](O)[C@H](O)[C@H]4O[C@@H]4O[C@@H](C)[C@H](O)[C@@H](O)[C@H]4O)cc3O2)cc1O [Neohesperidin]
NHEJ repair efficiency (log10) [1]: -0.0783
HR repair efficiency (log10) [2]: -0.11

CCCCCC=CC(=O)CCc1ccc(O)c(OC)c1 [6-Shogaol]
NHEJ repair efficiency (log10) [1]: -0.0185
HR repair efficiency (log10) [2]: -0.0794

COC(=O)C1=CO[C@@H](O[C@@H]2O[C@H](CO)[C@@H](O)[C@H](O)[C@H]2O)[C@@H]2[C@H](C)O[C@@H](O)C[C@H]12 [Morroniside]
NHEJ repair efficiency (log10) [1]: 0.0778
HR repair efficiency (log10) [2]: 0.186

O=c1cc(-c2ccccc2)oc2cc(O)cc(O)c12 [Chrysin]
NHEJ repair efficiency (log10) [1]: 0.01
HR repair efficiency (log10) [2]: -0.15

O=C(O)c1ccccc1 [Benzoic Acid]
NHEJ repair efficiency (log10) [1]: -0.0219
HR repair efficiency (log10) [2]: 0.137

CC=C1[C@H](O[C@@H]2O[C@H](CO)[C@@H](O)[C@H](O)[C@H]2O)OC=C(C(=O)OC)[C@H]1CC(=O)OC[C@H]1O[C@@H](OCCc2ccc(O)cc2)[C@H](O)[C@@H](O)[C@@H]1O (stereo in doubt) [Specnuezhenide]
NHEJ repair efficiency (log10) [1]: 0.00632
HR repair efficiency (log10) [2]: 0.0832

COc1cc(-c2oc3cc(O)cc(O)c3c(=O)c2O[C@@H]2O[C@H](CO)[C@@H](O)[C@H](O)[C@H]2O[C@@H]2O[C@@H](C)[C@H](O)[C@@H](O)[C@H]2O)ccc1O [Isorhamnetin 3-O-Neohesperoside]
NHEJ repair efficiency (log10) [1]: -0.0528
HR repair efficiency (log10) [2]: -0.0275
